# High-throughput results (PubChem)
# CYP2C19 inh: human CYP2C19 inhibition | inhibition, % at 5 µM | AID 778 | P33261 | hit rate 21% among 96,000 | CYP2C19 Supersomes, luciferin-H EGE luminescence, 30 min;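 active means CYP2C19 inhibition above a set limit at 5 µM in the primary screen, cut at about 50% in these data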;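 further: plate controls were negative control wells for no effect and 2.5 mM tranylcypromine positive control for full effect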
# PLAP act: human PLAP activation | purified PLAP enzyme, luminescent substrate read-out; active compounds read high | AID 696 | hit rate 1.2% among 96,000 | activation fold at 20 µM; in the data active means activation fold above about 2
# Target sequence (P05187 whole entry, looked up): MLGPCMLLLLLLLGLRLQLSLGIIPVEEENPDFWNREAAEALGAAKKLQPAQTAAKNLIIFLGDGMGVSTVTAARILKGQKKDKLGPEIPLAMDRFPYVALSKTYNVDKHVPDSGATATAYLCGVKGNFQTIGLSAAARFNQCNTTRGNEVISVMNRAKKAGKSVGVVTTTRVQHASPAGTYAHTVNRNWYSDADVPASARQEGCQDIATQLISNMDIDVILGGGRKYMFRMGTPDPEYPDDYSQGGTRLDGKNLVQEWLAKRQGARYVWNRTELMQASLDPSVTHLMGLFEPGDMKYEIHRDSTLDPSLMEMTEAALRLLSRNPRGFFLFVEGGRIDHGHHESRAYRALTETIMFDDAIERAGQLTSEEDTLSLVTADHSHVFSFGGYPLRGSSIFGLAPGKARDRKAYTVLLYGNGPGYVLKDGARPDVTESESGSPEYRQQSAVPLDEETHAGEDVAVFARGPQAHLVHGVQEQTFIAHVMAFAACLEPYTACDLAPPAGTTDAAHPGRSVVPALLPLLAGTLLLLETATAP
# CYP2C9 inhib: inhibitors of human CYP2C9; P11712; CYP2C9 Supersomes, luciferin-H conversion, luminescence; inhibition, % at 5 µM; hit rate 20% among 96,000; AID 777;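 active means blocking of liver enzyme CYP2C9 beyond about 50% at 5 µM, limit read from the data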
# CYP2C19 act: cytochrome P450 2C19 (human) activation. P33261. recombinant CYP2C19, luciferin-H EGE luminescence; active compounds read high; 0 = fully inhibited enzyme, 1 = untreated enzyme. activation factor at 5 µM. 96,000 tested, under 10 active. AID 1025;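 active means activation factor of at least 2 at 5 µM in the primary screen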;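 further: 0 = wells with 2.5 mM tranylcypromine and 1 = vehicle-only wells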
# CYP2C9 activ: activators of human CYP2C9. recombinant CYP2C9, luciferin-H conversion, luminescence; active compounds read high; factor 1 = untreated enzyme, 0 = blocked. hit rate 1.4% among 96,000. activation factor at 5 µM. AID 1024;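 active means activation factor of 2 or more for CYP2C9 at a 5 µM dose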;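 further: 0 = sulfaphenazole-blocked wells and 1 = vehicle-only wells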
# Numbers without * were called inactive. An excerpt weighted towards active compounds, which were near 31% of everything screened.
SMILES,CYP2C19 inh,PLAP act,CYP2C9 inhib,CYP2C19 act,CYP2C9 activ
C=CCn1c(SCc2nc(N)nc(N(C)C)n2)nnc1-c1cccnc1,49.4,1.2,15.0,0.5,0.8
CCOC(=O)c1c(NC(=O)CN(CC)CC)sc2c1CCC2,12.4,1,52.2*,0.9,0.5
O=C(Nc1cc(C(F)(F)F)ccc1N1CCOCC1)c1cn2ccccc2n1,0.5,0.8,54.1*,1,0.5
O=C1C(=O)N(CCOCCO)C(c2ccccn2)/C1=C(\O)c1ccccc1 (stereo not drawn),-13.5,1,-6.2,1.1,1.1
CC1(C)Cc2ccccc2-c2nc(-c3ccccc3)oc(=O)c21,9.6,0.8,37.7,0.9,0.6
COC(=O)CC1COc2ccccc2N1C(=O)c1ccc(OC)cc1 (stereo not drawn),61.9*,1.1,48.2,0.4,0.5
COc1ccc(-n2c(=O)c3ccccc3n(CC(=O)NC3CCCC3)c2=O)cc1,8.2,1,15.6,0.9,0.8
COC(=O)c1c[nH]n2c(=O)cc(CCl)nc12,-8.2,1.4,24.3,1.1,0.8
CNc1nc(Oc2ccc(=O)n(C)n2)nc(N2CCOCC2)n1,-10.0,0.9,-5.7,1.1,1.1
Cc1ccc(N(CC(=O)N2CCc3ccccc32)C2=NC(=O)CS2)cc1,56.0*,1.5,67.4*,0.4,0.3
CCOC(=O)c1[nH]c(COC(=O)CCOc2ccccc2OC)c(C(=O)OCC)c1C,0.7,1.2,11.0,1,0.9
CC1(C2CC2)NC(=O)NC1=O (stereo not drawn),-3.3,1,-10.8,1,1.1
C=CCC1(O)CC(c2ccco2)NC(c2ccco2)C1CCC (stereo not drawn),-15.0,1.1,-7.8,1.1,1.1
CCOc1cccc(C=Nc2cc(C)cc(C)c2O)c1O,-1.1,1.6,1.9,1,1
CC(C)CC(=O)NC(=S)Nc1nc(-c2cccc3ccccc23)cs1,41.5,1.2,57.2*,0.6,0.4
O=C(CSc1nc2ccccc2c(=O)n1-c1ccccc1)NCc1ccco1,42.9,0.7,23.3,0.6,0.8
O=C(Nc1ccc2oc(-c3ccncc3)nc2c1)c1ccccc1F,40.9,0.9,67.5*,0.6,0.3
COc1ccc(C(=O)c2cnc3cc4c(cc3c2C)OCO4)cc1,94.9*,1.8,64.9*,0.1,0.4
O=C(CN1C(=O)C2C3C=CC(C3)C2C1=O)N1CC(=O)N(CCc2ccccc2)C(=O)C1 (stereo not drawn),20.3,1,-18.0,0.8,1.2
COc1ccc(-c2ncc3ccccn23)cc1,62.0*,1.2,49.4,0.4,0.5
COc1cccc(C2CC(=O)N3CN(c4cccc(Cl)c4C)CSC3=C2C#N)c1OC (stereo not drawn),8.1,1.3,97.4*,0.9,0
Fc1ccc(C2CC(c3ccc(F)cc3)n3ncnc3N2)cc1 (stereo not drawn),96.7*,1.6,68.6*,0,0.3
CC(C)Nc1nc(Cl)nc(NNC(=O)C(C)Oc2ccccc2)n1 (stereo not drawn),40.1,2.2*,24.4,0.6,0.8
COc1ccc(S(=O)(=O)Nc2ccccc2C)cc1,99.5*,1,51.0*,0,0.5
CC1=CCC2(CO)COC(c3ccccc3O)C1C2 (stereo not drawn),35.1,1,11.7,0.6,0.9
SMILES,CYP2C19 inh,PLAP act,CYP2C9 inhib,CYP2C19 act,CYP2C9 activ
COc1ccc(NC(=O)c2cc(C(C)C)on2)c(OC)c1,38.7,1.2,-183.5,0.6,2.8*
CC1(NC(=O)c2cc(S(=O)(=O)N3CCCCC3)ccc2Cl)CCS(=O)(=O)C1 (stereo not drawn),6.3,1.1,11.9,0.9,0.9
COc1cccc(N(CC(=O)O)S(=O)(=O)c2ccccc2)c1,-21.0,1.1,-9.8,1.2,1.1
Cc1nnc2ccc(N3CCOCC3)nn12,-19.3,0.9,10.2,1.2,0.9
O=C1CSC(c2ccccc2F)N1CCN1CCCCC1 (stereo not drawn),42.8,1.3,-11.4,0.6,1.1
COc1cc(/C=N/NC(=O)CNC(=O)c2ccccc2)ccc1OC(=O)c1cccs1,27.3,1,38.5,0.7,0.6
CCOc1ccc(Br)cc1S(=O)(=O)Nc1ccccc1N1CCOCC1,77.5*,1.6,55.4*,0.2,0.4
N#C/C(=C(/O)CN1C(=O)c2ccccc2C1=O)c1nc2ccccc2[nH]1,19.7,2.1*,50.8*,0.8,0.5
O=C(N/N=C/c1cccc(Oc2ccccc2)c1)c1ccccc1Br,30.0,0.9,62.6*,0.7,0.4
CCC(=O)NS(=O)(=O)c1cccnc1Nc1ccc(Cl)cc1,18.4,1.3,96.3*,0.8,0
COc1ccc(C(=O)Nc2ccc(S(=O)(=O)Nc3cc(C)nc(C)n3)cc2)c(OC)c1,-3.7,1.4,36.8,1,0.6
CCC1=Nc2ccccc2NC2=C1C(=O)CCC2,62.9*,1.6,-27.0,0.4,1.3
CC(=O)c1cc2c(cc1NS(=O)(=O)c1ccc3c(c1)OCCO3)OCO2,98.7*,1,-71.0,0,1.7
CC1OC(Nc2ccc(OC(F)(F)F)cc2)C(O)C(O)C1O (stereo not drawn),-3.0,1,-3.7,1,1
CCC(C)Oc1ccccc1C1CC(=O)NC2=C1C(=O)CCC2 (stereo not drawn),1.5,1,-3.6,1,1
CCNC(=O)Nn1c(C)nnc1C,-16.5,1,-17.6,1.2,1.2
Cc1cc(Cl)ccc1OCC(=O)Nn1c(C)ccc1C,93.9*,1.4,40.7,0.1,0.6
COC(=O)c1ccc(Oc2cc(C)nc(NCc3ccccc3)n2)cc1,12.8,0.9,7.1,0.9,0.9
CCN(CC)S(=O)(=O)c1cccc(C(=O)N[C@H](C(=O)OCC(=O)Nc2ccccc2)C(C)C)c1,93.1*,1.6,98.8*,0.1,0
CCC(C)NC(=O)CSc1nc2ccccc2c(=O)n1CCCC(=O)NCC1CCCO1 (stereo not drawn),8.0,1.2,42.8,0.9,0.6
COc1ccc(N(CC(=O)NCc2ccc3c(c2)OCO3)S(C)(=O)=O)cc1OC,19.3,0.9,13.3,0.8,0.9
O=S(=O)(c1ccccc1)c1nc(-c2ccco2)oc1N1CCCCCC1,65.9*,1,58.0*,0.3,0.4
CC1Oc2ccccc2N(CC(=O)N2CCc3ccccc32)C1=O (stereo not drawn),51.6*,1,56.5*,0.5,0.4
